# Results as given in PubChem BioAssay (NCATS).
# A number with no mark means an inactive call. Records with an inconclusive call do not appear. A call without a number means that no potency is given here. The source made the active and inactive calls. Calls follow the shape of the dose curve; as a rule, active = well fitted curve in the direction sought with a large enough effect; inconclusive = small, poorly fitted or top-dose-only effect, or another doubt; inactive = no such curve, though single readings can be large; an effect the other way counts as inactive or inconclusive.
# Assays:
# [1] = target: Glutathione peroxidase 1 (Homo sapiens) (UniProt P07203); experiment: Primary qHTS Assay for Inhibitors of Recombinant Selenoprotein Glutathione Peroxidase 1 (GPX1) (AID 1845191); also: nearly all actives have a fitted effect of over 65% in size
# Chain of Glutathione peroxidase 1 (Homo sapiens) (P07203 whole entry, looked up): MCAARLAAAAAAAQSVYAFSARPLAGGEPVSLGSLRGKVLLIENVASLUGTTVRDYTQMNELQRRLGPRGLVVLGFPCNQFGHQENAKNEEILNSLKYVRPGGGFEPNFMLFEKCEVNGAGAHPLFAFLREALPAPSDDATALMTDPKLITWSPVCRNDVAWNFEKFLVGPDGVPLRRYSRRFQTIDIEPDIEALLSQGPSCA
# Procedure, shortened: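 GR-coupled assay: compounds preincubated 30 min at room temperature with GPX1, then reaction started with CHP; final 10 nM GPX1, 1 mM GSH, 0.5 mM CHP, 0.5 mM NADPH, 100 nM GR, 0.01% BSA, pH 7.5 Tris buffer. NADPH fluorescence (340/450 nm) read at 0 and 15 min.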
# [2] = target: Phospholipid hydroperoxide glutathione peroxidase GPX4 (Homo sapiens) (UniProt P36969); experiment: Primary qHTS Assay for Inhibitors of Recombinant Selenoprotein Glutathione Peroxidase 4 (GPX4) (AID 1845192); also: nearly all actives have a fitted effect of over 65% in size; as to activity change, negative = inhibition: series mostly up to about 50 µM
# Chain of Phospholipid hydroperoxide glutathione peroxidase GPX4 (Homo sapiens) (P36969 whole entry, looked up): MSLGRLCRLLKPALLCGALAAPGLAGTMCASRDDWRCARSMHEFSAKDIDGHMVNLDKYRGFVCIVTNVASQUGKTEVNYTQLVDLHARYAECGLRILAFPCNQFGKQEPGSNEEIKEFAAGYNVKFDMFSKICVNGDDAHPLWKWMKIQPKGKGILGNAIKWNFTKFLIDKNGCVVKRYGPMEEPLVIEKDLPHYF
# Procedure, shortened: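 GR-coupled assay: recombinant GPX4 preincubated 30 min with compound at room temperature; final 200 nM GPX4, 1 mM GSH, 0.5 mM cumene hydroperoxide, 0.5 mM NADPH, 100 nM GR, 0.01% BSA, pH 7.5 Tris. NADPH fluorescence (340/450 nm) read at 0 and 15 min.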
# [3] = target: Luciferin 4-monooxygenase (Photinus pyralis) (UniProt P08659); experiment: Primary firefly luciferase (FLuc) qHTS assay for identification of artifact compounds. (AID 1845220); also: nearly all actives have a fitted effect of over 60% in size; as to activity change, negative = inhibition: series mostly up to about 54 µM
# Procedure, shortened: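 Enzymatic FLuc inhibition assay: compounds pre-exposed to luciferin/ATP (10 uM each) for 15 min, then purified P. pyralis enzyme at 10 nM added. Read-out: luminescence at 5 min.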
# [4] = Primary fluorescence-based thiol-reactive (MSTI) qHTS assay for identification of artifact compounds. (AID 1845221); also: nearly all actives have a fitted effect of over 65% in size; also: potency is read from the fitted curve at half-maximal effect;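 as to activity change, negative = thiol reactive: series mostly up to about 54 µM; thiol-reactive compounds lower the probe fluorescence signal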
# Procedure, shortened: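 First, 4 uM MSTI in 2% DMSO/PBS pH 7.4 was dispensed; next, compounds were added; then plates sat 1 h at room temperature without light. Finally, emission at 598 nm was recorded.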
# [5] = system: Nanoluciferase (engineered Oplophorus gracilirostris luciferase); experiment: Primary Nanoluciferase (NLuc) qHTS assay for identification of artifact compounds. (AID 1845222);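 also: NLuc secreted into diluted conditioned medium of S16 cells; series mostly up to about 54 µM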
# Procedure, shortened: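 S16 cell supernatant NLuc, 1:55; cpds qHTS; 15 min RT dark; Nano-Glo substrate 1:100, 5 min; luminescence; Hill fit of % inhibition.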
# [6] = Primary redox qHTS assay for identification of artifact compounds. (AID 1845223)
# Procedure, shortened: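 Amplex Red (25 uM) and HRP (250 mU/mL) in HBSS, with compounds for 15 min, then 250 uM DTT for 30 min, room temperature, dark. Fluorescence 525/598 nm read; normalized to DMSO and 10 uM DA3003; Hill fit.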
SMILES,Potency [1],Potency [2],"activity change, negative = inhibition [3]","activity change, negative = thiol reactive [4]","activity, negative = inhibition [5]",redox activity (% of DA3003) [6],Potency [3],Potency [4],Potency [5],Potency [6]
CC1(C)CC[C@]2(C(=O)O[C@@H]3O[C@H](CO)[C@@H](O)[C@H](O)[C@H]3O)CC[C@]3(C)C(=CCC4[C@@]5(C)CC[C@H](O[C@H]6O[C@H](CO)[C@@H](O)[C@H](O[C@@H]7O[C@H](CO)[C@@H](O)[C@H](O)[C@H]7O)[C@H]6O)C(C)(C)C5CC[C@]43C)[C@@H]2C1 (stereo partly specified),inactive,inactive,0.281% [at 11.6 µM],168% [at 11.5 µM],-0.923% [at 11.6 µM],12.2% [at 11.5 µM],,,,
Cc1cc(CO)c(O)c(C(=O)CC2CC(=O)NC(=O)C2)c1,inactive,inactive,,,,,inactive,inactive,inactive,inactive
O=C(/C=C/c1ccccc1)O[C@@H]1[C@@H](CO)O[C@@](CO)(O[C@H]2O[C@H](CO)[C@@H](O)[C@H](O)[C@H]2O)[C@H]1O,inactive,inactive,,,,,inactive,2.92 µM (active),inactive,inactive
CC(=O)O[C@@H]1[C@@H](O)[C@H](C)O[C@@H](O[C@H]2[C@@H]3C=CO[C@@H](O[C@@H]4O[C@H](CO)[C@@H](O)[C@H](O)[C@H]4OC(C)=O)[C@@H]3[C@@]3(CO)O[C@@H]23)[C@@H]1OC(=O)/C=C/c1ccc(O)cc1,inactive,inactive,,,,,inactive,6.3 µM (active),inactive,inactive
Nc1nc2c(nc(Sc3ccc(Cl)cc3)n2[C@@H]2O[C@@H]3COP(=O)(O)O[C@H]3[C@H]2O)c(=O)[nH]1,inactive,inactive,,,,,inactive,inactive,inactive,inactive
COc1cc(C2Oc3c(OC)cc(/C=C/C(=O)OC4CC(O)(C(=O)O)CC(O)C4O)cc3C2CO)ccc1O (stereo unspecified),inactive,inactive,,,,,inactive,inactive,inactive,inactive
